Experimental data from the supplement of paper PMC10849652.
Targets with a hit are over-represented here; the source holds about 8,800 in all. About 0.5% of all pairs of compound and target were hits.

What follows are targets tested with CC(C)(C)Cn1c(N)nc2ccc(-c3[nH]c(C(C)(C)C)nc3-c3ccc(F)cc3)nc21 [ralimetinib] (assay: log2 fold change, soluble protein after heating vs DMSO (PISA); higher = thermal stabilisation; K562 lysate, 10 uM; active = over 0.2 and 3.5 SD of the protein, either way, in both replicates (recomputed)).
Summary of the method: (§1)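 Quantification was by TMTpro 16plex LC-MS/MS with equalised channel sums, applied to the supernatant after 21,000xg for 90 min. Samples were crude K562 extract at 1 mg/mL protein in PBS pH 7.4 with 1 mM MgCl2, treated with 10 μM compound for 30 min, heated for 3 min across 48°C-58°C, pooled and brought to 0.5% NP-40 at 4°C. Values are log-two fold changes in thermal stability relative to solvent controls, from duplicates.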

UniProt Q12983, sequence (Q12983 whole entry, looked up): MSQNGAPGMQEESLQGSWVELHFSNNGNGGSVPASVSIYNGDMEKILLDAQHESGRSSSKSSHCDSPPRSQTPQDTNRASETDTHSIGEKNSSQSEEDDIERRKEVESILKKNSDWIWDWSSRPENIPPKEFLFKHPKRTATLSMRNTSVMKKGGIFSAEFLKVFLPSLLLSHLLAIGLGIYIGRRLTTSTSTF
UniProt Q9UQ88, sequence (Q9UQ88 whole entry, looked up): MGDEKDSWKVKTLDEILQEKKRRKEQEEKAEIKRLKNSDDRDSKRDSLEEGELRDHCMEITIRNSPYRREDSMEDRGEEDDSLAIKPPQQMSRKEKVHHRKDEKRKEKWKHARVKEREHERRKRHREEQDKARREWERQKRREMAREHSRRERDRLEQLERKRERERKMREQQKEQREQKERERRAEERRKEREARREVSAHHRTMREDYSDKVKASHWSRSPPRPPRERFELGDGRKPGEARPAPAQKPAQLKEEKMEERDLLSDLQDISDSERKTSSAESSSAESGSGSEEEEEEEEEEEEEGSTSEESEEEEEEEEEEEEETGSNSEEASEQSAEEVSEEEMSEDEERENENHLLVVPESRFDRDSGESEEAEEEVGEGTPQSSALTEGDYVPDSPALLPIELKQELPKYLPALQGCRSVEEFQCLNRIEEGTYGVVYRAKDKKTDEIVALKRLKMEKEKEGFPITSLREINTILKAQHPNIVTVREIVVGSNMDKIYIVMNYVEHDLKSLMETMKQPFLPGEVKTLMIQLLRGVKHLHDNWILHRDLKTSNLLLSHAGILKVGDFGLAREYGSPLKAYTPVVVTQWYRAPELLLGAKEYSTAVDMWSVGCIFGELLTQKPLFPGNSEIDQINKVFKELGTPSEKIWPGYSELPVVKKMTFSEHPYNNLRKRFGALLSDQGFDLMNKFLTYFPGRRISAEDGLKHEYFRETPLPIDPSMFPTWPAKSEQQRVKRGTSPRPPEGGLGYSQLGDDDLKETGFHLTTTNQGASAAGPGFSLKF
UniProt Q9C0D2, sequence (Q9C0D2 whole entry, looked up): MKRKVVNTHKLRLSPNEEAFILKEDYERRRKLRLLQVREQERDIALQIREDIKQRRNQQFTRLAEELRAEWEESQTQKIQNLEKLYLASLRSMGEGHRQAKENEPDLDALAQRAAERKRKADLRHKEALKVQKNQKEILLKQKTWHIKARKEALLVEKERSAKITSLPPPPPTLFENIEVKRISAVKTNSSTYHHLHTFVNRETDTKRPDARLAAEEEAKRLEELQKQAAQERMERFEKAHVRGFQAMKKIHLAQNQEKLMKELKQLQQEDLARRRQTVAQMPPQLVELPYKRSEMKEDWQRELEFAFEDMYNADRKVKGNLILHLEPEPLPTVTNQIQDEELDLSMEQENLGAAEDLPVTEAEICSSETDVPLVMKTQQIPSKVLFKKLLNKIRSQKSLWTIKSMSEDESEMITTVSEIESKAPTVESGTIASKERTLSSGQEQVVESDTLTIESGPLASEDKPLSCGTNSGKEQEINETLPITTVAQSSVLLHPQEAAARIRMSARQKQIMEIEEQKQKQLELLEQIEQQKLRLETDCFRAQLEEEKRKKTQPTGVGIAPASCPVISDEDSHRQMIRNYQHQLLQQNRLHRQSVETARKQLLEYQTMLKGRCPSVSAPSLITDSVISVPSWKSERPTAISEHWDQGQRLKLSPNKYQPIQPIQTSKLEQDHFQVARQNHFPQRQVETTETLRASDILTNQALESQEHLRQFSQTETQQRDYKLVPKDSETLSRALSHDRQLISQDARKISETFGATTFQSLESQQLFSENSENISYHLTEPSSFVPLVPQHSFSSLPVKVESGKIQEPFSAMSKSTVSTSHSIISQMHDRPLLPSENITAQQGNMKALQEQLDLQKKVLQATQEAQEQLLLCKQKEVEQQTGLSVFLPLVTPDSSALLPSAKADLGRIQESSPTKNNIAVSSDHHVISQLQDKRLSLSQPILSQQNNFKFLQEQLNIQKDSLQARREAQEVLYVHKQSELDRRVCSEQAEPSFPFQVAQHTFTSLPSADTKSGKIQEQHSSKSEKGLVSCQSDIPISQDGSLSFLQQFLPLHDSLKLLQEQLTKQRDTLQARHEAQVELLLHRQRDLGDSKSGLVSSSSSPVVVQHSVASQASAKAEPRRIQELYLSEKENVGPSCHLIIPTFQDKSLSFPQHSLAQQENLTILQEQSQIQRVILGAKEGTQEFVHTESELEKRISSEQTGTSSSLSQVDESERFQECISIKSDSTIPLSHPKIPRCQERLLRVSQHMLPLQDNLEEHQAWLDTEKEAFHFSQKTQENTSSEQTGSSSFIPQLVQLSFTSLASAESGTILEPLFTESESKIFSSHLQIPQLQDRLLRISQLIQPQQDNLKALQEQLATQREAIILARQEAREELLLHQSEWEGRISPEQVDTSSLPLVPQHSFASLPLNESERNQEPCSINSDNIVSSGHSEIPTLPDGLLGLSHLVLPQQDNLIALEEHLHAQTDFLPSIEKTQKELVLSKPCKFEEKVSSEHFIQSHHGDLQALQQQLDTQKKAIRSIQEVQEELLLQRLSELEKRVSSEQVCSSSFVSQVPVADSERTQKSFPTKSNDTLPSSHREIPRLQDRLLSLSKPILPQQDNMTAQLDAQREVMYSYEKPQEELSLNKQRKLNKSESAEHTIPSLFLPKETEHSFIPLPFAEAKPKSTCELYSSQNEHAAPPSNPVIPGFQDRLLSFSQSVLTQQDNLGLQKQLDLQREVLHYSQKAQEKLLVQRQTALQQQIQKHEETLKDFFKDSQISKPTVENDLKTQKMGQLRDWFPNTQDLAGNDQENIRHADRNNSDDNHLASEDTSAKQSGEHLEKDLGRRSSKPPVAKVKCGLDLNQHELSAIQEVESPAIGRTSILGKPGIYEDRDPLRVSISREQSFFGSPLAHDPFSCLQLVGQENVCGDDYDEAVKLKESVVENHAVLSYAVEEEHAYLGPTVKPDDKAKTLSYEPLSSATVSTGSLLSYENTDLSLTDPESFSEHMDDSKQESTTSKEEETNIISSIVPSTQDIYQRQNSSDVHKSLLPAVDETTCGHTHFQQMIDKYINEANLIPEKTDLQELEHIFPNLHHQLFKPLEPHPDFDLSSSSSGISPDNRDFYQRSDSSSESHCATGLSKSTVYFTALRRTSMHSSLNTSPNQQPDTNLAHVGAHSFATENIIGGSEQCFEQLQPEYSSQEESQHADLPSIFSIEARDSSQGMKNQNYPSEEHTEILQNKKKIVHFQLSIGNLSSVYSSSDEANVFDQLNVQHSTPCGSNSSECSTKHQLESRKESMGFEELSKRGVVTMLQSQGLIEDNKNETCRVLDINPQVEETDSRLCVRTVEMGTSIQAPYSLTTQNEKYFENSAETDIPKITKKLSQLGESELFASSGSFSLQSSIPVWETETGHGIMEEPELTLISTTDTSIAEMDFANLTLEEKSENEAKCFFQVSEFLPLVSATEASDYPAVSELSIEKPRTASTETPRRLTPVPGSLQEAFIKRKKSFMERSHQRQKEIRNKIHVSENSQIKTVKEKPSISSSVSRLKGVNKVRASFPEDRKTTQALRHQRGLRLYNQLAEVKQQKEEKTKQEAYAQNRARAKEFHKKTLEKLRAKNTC
UniProt Q6ZRI6, sequence (Q6ZRI6 whole entry, looked up): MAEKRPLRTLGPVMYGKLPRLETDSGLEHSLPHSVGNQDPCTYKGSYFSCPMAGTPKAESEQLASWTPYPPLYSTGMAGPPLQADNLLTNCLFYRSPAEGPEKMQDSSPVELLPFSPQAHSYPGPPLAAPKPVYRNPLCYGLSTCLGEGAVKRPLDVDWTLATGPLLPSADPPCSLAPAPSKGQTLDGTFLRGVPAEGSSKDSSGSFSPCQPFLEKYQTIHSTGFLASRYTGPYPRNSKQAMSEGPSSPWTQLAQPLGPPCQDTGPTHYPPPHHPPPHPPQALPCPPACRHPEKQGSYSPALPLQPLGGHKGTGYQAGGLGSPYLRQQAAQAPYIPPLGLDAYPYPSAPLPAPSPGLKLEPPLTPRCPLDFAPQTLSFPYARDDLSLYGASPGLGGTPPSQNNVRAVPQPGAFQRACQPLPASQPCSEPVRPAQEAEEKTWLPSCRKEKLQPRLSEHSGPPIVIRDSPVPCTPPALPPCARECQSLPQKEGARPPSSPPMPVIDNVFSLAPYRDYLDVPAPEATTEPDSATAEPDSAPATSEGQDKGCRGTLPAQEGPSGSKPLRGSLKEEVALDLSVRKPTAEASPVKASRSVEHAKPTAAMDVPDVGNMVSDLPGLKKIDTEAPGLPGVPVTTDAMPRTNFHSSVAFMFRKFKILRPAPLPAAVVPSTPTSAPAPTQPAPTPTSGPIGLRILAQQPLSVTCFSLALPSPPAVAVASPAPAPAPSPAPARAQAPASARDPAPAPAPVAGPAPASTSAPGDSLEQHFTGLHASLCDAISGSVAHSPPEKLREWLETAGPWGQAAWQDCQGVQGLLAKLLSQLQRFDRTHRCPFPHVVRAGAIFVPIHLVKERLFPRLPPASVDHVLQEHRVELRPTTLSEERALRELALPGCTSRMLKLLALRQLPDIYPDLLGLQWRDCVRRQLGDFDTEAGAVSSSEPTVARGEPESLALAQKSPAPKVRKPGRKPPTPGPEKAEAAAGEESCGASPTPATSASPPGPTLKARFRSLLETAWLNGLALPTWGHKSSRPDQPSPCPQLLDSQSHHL
UniProt Q8IYX8, sequence (Q8IYX8 whole entry, looked up): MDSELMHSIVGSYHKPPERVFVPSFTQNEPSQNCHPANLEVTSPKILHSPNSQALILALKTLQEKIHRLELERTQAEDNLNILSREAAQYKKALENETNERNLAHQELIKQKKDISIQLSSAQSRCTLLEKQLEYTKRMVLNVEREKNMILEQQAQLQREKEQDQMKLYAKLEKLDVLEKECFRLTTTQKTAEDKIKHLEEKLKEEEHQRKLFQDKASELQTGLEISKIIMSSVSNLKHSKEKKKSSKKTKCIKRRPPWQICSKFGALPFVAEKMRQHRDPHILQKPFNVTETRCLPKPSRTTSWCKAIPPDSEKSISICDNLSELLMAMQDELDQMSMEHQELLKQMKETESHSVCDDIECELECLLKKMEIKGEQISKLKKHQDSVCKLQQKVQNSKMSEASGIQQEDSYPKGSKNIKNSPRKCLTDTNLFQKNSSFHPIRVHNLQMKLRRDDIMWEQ

log2 fold change, inactive:
CDK2 (UniProt P24941) -0.038
ATG4D (UniProt Q86TL0) 0.049
CASP7 isoform 3 (UniProt P55210) -0.118
BRD2 isoform 2 (UniProt P25440) -0.056
C15orf39 (UniProt Q6ZRI6) -0.005
CHD9 (UniProt Q3L8U1) -0.117
CCND3 (UniProt P30281) 0.039
CEP128 (UniProt Q6ZU80) -0.06
CHCHD7 isoform 4 (UniProt Q9BUK0) -0.038
C9orf72 (UniProt Q96LT7) -0.011
C8orf88 (UniProt P0DMB2) 0.06
CAPNS1 (UniProt K7ES78) 0.061
BICRA (UniProt Q9NZM4) -0.138
CHD4, A0A2R8Y521 -0.175
CDK11A (UniProt Q9UQ88) 0.003
CENPV (UniProt Q7Z7K6) 0.352
CDC25A (UniProt P30304) 0.014
BUD13 (UniProt Q9BRD0) 0.033
CASC1 (UniProt Q6TDU7) 0.078
ATPSCKMT (UniProt Q6P4H8) -0.15
BNIP3 (UniProt Q12983) 0.032
CEP57L1 (UniProt Q8IYX8) 0.171
CCDC130 (UniProt P13994) 0.181
CEP295 isoform 3 (UniProt Q9C0D2) 0.005
CDC14A isoform 2 (UniProt Q9UNH5) -0.336
B3GALT6 (UniProt Q96L58) 0.065

These targets were tested with CC(C)(O)CC(=O)NCCn1ccc2ncnc(Nc3ccc(Oc4cccc(C(F)(F)F)c4)c(Cl)c3)c21 in the same assay as above.
Summary of the method: as §1

log2 fold change, inactive:
CDK2 (UniProt P24941) 0.006
ATG4D (UniProt Q86TL0) 0.074
CASP7 isoform 3 (UniProt P55210) -0.012
BRD2 isoform 2 (UniProt P25440) 0.021
C15orf39 (UniProt Q6ZRI6) -0.029
CHD9 (UniProt Q3L8U1) -0.147
CCND3 (UniProt P30281) 0
CEP128 (UniProt Q6ZU80) -0.001
CHCHD7 isoform 4 (UniProt Q9BUK0) -0.014
C9orf72 (UniProt Q96LT7) -0.021
C8orf88 (UniProt P0DMB2) 0.047
CAPNS1 (UniProt K7ES78) -0.196
BICRA (UniProt Q9NZM4) -0.271
CHD4, A0A2R8Y521 -0.011
CDK11A (UniProt Q9UQ88) 0.056
CENPV (UniProt Q7Z7K6) -0.235
CDC25A (UniProt P30304) -0.044
BUD13 (UniProt Q9BRD0) 0.034
CASC1 (UniProt Q6TDU7) -0.093
ATPSCKMT (UniProt Q6P4H8) 0.088
BNIP3 (UniProt Q12983) 0.01
CEP57L1 (UniProt Q8IYX8) -0.272
CCDC130 (UniProt P13994) 0.077
CEP295 isoform 3 (UniProt Q9C0D2) 0.009
CDC14A isoform 2 (UniProt Q9UNH5) -0.135
B3GALT6 (UniProt Q96L58) 0.23

Each target was assayed with CC(C)C1=C2N=C(C=C(N2N=C1)NCC3=CC=CC=C3)NCCCCCCN in the same assay as above.
Summary of the method: as §1

log2 fold change, inactive:
CDK2 (UniProt P24941) -0.036
BAHCC1 (UniProt Q9P281) -0.018
CASP7 isoform 3 (UniProt P55210) -0.123
BRD2 isoform 2 (UniProt P25440) 0.26
C15orf39 (UniProt Q6ZRI6) -0.06
CHD9 (UniProt Q3L8U1) -0.074
CCND3 (UniProt P30281) 0.032
C9orf72 (UniProt Q96LT7) 0.025
C6orf120 (UniProt Q7Z4R8) -0.003
C8orf88 (UniProt P0DMB2) -0.05
CAPNS1 (UniProt K7ES78) -0.101
BICRA (UniProt Q9NZM4) 0.102
CDK11A (UniProt Q9UQ88) -0.036
CDC25A (UniProt P30304) 0.019
BUD13 (UniProt Q9BRD0) -0.051
CAD (UniProt H7BZB3) -0.073
BNIP3 (UniProt Q12983) -0.002
CEP57L1 (UniProt Q8IYX8) -0.049
CCDC130 (UniProt P13994) -0.112
CEP295 isoform 3 (UniProt Q9C0D2) -0.019
B3GALT6 (UniProt Q96L58) -0.025
